Data taken from PubChem BioAssay (EPA / NIEHS).
A structure can be active in one record and inactive in another. The source made the active and inactive calls. Rule for the calls: active = hit-call score of the fitted dose curve at least 0.9, where 1 is the maximum; inactive = score below 0.9.

What was measured:
[1] = read-out: Interleukin-1 alpha (IL1a), IL1A (gene 3552); assay: BSK_KF3CT_IL1a: BioMAP Diversity Plus: KF3CT Assay for Interleukin-1 alpha (IL1a) Biomarker Activity (AID 2283070); details: primary human keratinocytes with fibroblasts; actives raise or lower the signal
How it was run: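 IL-1a was detected by ELISA 24 h after chemical treatment of a co-culture of human skin keratinocytes and foreskin fibroblasts. Gain or loss of signal was fitted against the DMSO baseline.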

[2] = read-out: TIMP metallopeptidase inhibitor 2 (TIMP2), TIMP2 (gene 7077); assay: BSK_KF3CT_TIMP2: BioMAP Diversity Plus: KF3CT Assay for TIMP metallopeptidase inhibitor 2 (TIMP2) Biomarker Activity (AID 2283071); details: primary human keratinocytes with fibroblasts; actives raise or lower the signal
How it was run: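 Measurements come from ELISA detection of TIMP-2 at 24 hours in a dosed human keratinocyte and foreskin fibroblast co-culture. DMSO serves as negative control and baseline.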

[3] = read-out: Transforming growth factor beta 1 (TGFb1), TGFB1 (gene 7040); assay: BSK_KF3CT_TGFb1: BioMAP Diversity Plus: KF3CT Assay for Transforming growth factor beta 1 (TGFb1) Biomarker Activity (AID 2283072); details: primary human keratinocytes with fibroblasts; actives raise or lower the signal
How it was run: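 TGF-b1 ELISA on a 24 h dosed co-culture of human keratinocytes and foreskin fibroblasts; cytotoxicity tracked in parallel cultures by SRB staining.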

[4] = read-out: C-C motif chemokine 2 (Homo sapiens) (UniProt P13500); assay: BSK_KF3CT_MCP1: BioMAP Diversity Plus: KF3CT Assay for Monocyte Chemoattractant Protein 1 (MCP1/CCL2) Biomarker Activity (AID 2283073); details: primary human keratinocytes with fibroblasts; actives raise or lower the signal
How it was run: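 ELISA readout of MCP-1 after 24 h chemical dosing of a human skin primary co-culture of keratinocytes and foreskin fibroblasts. Activity was fitted in both directions against DMSO.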

[5] = read-out: Matrix Metallopeptidase 9 (MMP9), MMP9 (gene 4318); assay: BSK_KF3CT_MMP9: BioMAP Diversity Plus: KF3CT Assay for Matrix Metallopeptidase 9 (MMP9) Biomarker Activity (AID 2283074); details: primary human keratinocytes with fibroblasts; actives raise or lower the signal;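 for AC50: MMP9 protein level quantified by ELISA in the co-culture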
How it was run: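 MMP-9 quantified by ELISA after 24 h chemical treatment of primary human skin keratinocyte/fibroblast co-cultures; gain or loss fitted against DMSO, with parallel SRB staining (0.1% SRB, 560 nm) for overt cytotoxicity.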

[6] = read-out: urokinase plasminogen activator (uPA), PLAU (gene 5328); assay: BSK_KF3CT_uPA: BioMAP Diversity Plus: KF3CT Assay for urokinase plasminogen activator (uPA) Biomarker Activity (AID 2283075); details: primary human keratinocytes with fibroblasts; actives raise or lower the signal
How it was run: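 ELISA read-out of uPA 24 h after dosing human skin keratinocytes co-cultured with foreskin fibroblasts. Signal change fitted both ways relative to DMSO; sulforhodamine B on parallel cultures marks overt cytotoxicity.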

[7] = read-out: CD40, CD40 (gene 958); assay: BSK_LPS_CD40: BioMAP Diversity Plus: LPS Assay for CD40 Biomarker Activity (AID 2283076); details: primary human HUVEC with PBMC; actives raise or lower the signal
How it was run: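 Cells were dosed, incubated 24 h, then assayed for CD40 by ELISA. Gain or loss of signal was analysed relative to DMSO controls. The culture paired human umbilical vein endothelium with peripheral blood mononuclear cells.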

[8] = read-out: E-selectin (Homo sapiens) (UniProt P16581); assay: BSK_LPS_Eselectin: BioMAP Diversity Plus: LPS Assay for Eselectin Biomarker Activity (AID 2283077); details: primary human HUVEC with PBMC; actives raise or lower the signal
How it was run: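 Primary human vascular co-culture (endothelium plus PBMC) was dosed with chemical, then E-selectin quantified by ELISA at 24 h. Endpoint values derive from bidirectional curve fitting relative to DMSO.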

[9] = read-out: Interleukin-8 (IL8), CXCL8 (gene 3576); assay: BSK_LPS_IL8: BioMAP Diversity Plus: LPS Assay for Interleukin-8 (IL8) Biomarker Activity (AID 2283078); details: primary human HUVEC with PBMC; actives raise or lower the signal
How it was run: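 Readout is IL-8 by ELISA, taken 24 h after compounds were added to LPS-stimulated endothelial/PBMC co-cultures. Both increases and decreases relative to DMSO control were scored through bidirectional fitting.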

[10] = BSK_LPS_SRB: Viability Assessment in the BioMAP Diversity Plus: LPS Assay (AID 2283079); details: primary human HUVEC with PBMC;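 note: total protein by sulforhodamine B absorbance as a cytotoxicity measure; measured one day after compound addition; fitted in both directions against DMSO so loss or gain of signal counts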
How it was run: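 Readout is SRB absorbance at 560 nm (0.1% stain, TCA-fixed parallel cultures) as a total-protein cytotoxicity measure. Cells: primary human umbilical vein endothelium plus peripheral blood mononuclear cells, 24 h after chemical exposure; DMSO served as baseline.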

Measured: AC50

Sequence of E-selectin (Homo sapiens) (P16581 whole entry, looked up): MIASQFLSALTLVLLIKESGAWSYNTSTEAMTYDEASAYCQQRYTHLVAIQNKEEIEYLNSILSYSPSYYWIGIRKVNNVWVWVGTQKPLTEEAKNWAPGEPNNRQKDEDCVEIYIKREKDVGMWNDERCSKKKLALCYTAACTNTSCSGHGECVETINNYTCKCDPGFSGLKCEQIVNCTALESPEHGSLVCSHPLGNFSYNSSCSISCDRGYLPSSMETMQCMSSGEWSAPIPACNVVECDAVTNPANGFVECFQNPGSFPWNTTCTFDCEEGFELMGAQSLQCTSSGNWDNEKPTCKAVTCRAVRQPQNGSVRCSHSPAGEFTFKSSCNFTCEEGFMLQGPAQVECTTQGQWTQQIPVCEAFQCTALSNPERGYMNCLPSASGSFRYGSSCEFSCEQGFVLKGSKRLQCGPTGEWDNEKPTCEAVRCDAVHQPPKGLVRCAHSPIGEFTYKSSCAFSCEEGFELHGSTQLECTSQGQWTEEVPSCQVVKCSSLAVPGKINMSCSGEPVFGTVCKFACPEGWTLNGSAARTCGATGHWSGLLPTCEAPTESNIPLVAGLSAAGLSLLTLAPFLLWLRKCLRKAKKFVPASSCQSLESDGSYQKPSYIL

CCOC(=O)CC(O)(CC(=O)OCC)C(=O)OCC
inactive: [1] | [2] | [3] | [4] | [5] | [6] | [7] | [8] | [9] | [10]

OC1CCC(C2CCCCC2)CC1 (configuration not stated)
inactive: [1] | [2] | [3] | [4] | [5] | [6] | [7] | [8] | [9] | [10]

CC(=O)CC(C)(C)O
inactive: [1] | [3] | [4] | [5] | [6] | [7] | [8] | [9] | [10]

COc1ccc([N+](=O)[O-])cc1N
inactive: [1] | [3] | [4] | [5] | [6] | [7] | [8] | [9] | [10]

CN1CCN(c2ccccc2/C=C2\SCCN(c3ccc(Cl)c(Cl)c3)C2=O)CC1
active: [1] 30.6 µM | [3] 29.1 µM | [4] 32.4 µM | [5] 26.8 µM | [6] 30.1 µM | [9] 20 µM | [10] 16.3 µM
inactive: [8]

O=C(O)c1ccccc1C(c1ccc(O)cc1)c1ccc(O)cc1
inactive: [1] | [3] | [4] | [5] | [6] | [8] | [9] | [10]

C=C(C)C(=O)OCCC(F)(F)C(F)(F)C(F)(F)C(F)(F)C(F)(F)C(F)(F)F
inactive: [1] | [3] | [4] | [5] | [6] | [8] | [9] | [10]

COCC(C)OCC(C)O (configuration not stated)
inactive: [1] | [3] | [4] | [5] | [6] | [7] | [8] | [9] | [10]

CC(O)CO (configuration not stated)
inactive: [1] | [3] | [4] | [5] | [6] | [8] | [9] | [10]

CCCCCCC(=O)O
inactive: [1] | [3] | [4] | [5] | [6] | [7] | [8] | [9] | [10]

CCCCCCCCCCCCCC[N+](C)(C)C
active: [1] 3.96 µM | [3] 0.925 µM | [4] 8.89 µM | [5] 3.52 µM | [6] 4.33 µM | [8] 10 µM | [9] 10.9 µM | [10] 5.37 µM

O=C(O)Cc1cc(I)c(Oc2cc(I)c(O)c(I)c2)c(I)c1
inactive: [8] | [10]
active: [1] 18.7 µM | [3] 8.34 µM | [4] 11 µM | [5] 8.62 µM | [6] 18.8 µM | [7] 14.7 µM | [9] 20.5 µM

OCCC(F)(F)C(F)(F)C(F)(F)C(F)(F)C(F)(F)C(F)(F)F
active: [10] 45.8 µM
inactive: [1] | [3] | [4] | [5] | [6] | [8] | [9] | [10]

O=C(OCCOCCOC(=O)c1ccccc1)c1ccccc1
inactive: [1] | [3] | [4] | [5] | [6] | [7] | [8] | [9] | [10]

c1ccc2cc3c(ccc4ccccc43)cc2c1
inactive: [1] | [3] | [4] | [5] | [6] | [8] | [9] | [10]

Nc1cccc2c(N)cccc12
inactive: [1] | [3] | [4] | [5] | [6] | [8] | [9] | [10]

CCCCCCCCCCCCCCCS(=O)(=O)Oc1ccccc1
inactive: [1] | [3] | [4] | [5] | [6] | [8] | [9] | [10]
